ATG4B inh: ATG4B (human) cysteine protease inhibition; actives 0.51% (n = 340,000); AID 504462; inhibition, % at 8.33 µM; Q9Y4P1; ATG4B cleavage of LC3-PLA2, NBD-HPC fluorescence, 1 h; in the data active = inhibition above about 40%
Target sequence (Q9Y4P1 whole entry, looked up): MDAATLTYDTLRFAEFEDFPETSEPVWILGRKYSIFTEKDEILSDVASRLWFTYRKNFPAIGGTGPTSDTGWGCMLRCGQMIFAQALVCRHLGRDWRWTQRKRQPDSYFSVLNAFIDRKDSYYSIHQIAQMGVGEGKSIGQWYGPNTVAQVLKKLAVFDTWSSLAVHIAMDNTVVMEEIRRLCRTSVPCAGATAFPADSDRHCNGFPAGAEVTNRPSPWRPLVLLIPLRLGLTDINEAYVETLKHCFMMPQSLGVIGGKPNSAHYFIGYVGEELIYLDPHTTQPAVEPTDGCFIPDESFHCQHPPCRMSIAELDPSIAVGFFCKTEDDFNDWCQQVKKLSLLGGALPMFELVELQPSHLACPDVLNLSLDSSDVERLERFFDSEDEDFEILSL
TIM10 inh: TIM10 yeast growth inhibition | inhibition, % at 10 µM | S. cerevisiae TIM10 strain growth, BacTiter-Glo luminescence, 24 h | AID 463195 | actives 1.4% (n = 330,000);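 active = inhibition of 40% or more at the single tested concentration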;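 also: wild-type TIM10 isogenic control strain grown at permissive 25 °C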
PfHsp90 yeast 2: growth inhibition of yeast expressing Plasmodium Hsp90; S. cerevisiae expressing PfHsp90, BacTiter-Glo ATP, 48 h; yeast lacking PDR1 and PDR3 efflux regulators; inhibition, % at 9.4 µM; actives 0.32% (n = 310,000);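 active = every replicate shows inhibition above about 80%, whatever the replicate mean, limit read from the data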
SKKanGAS inh: blocks kanamycin growth of S. pyogenes SKKanGAS strain; BacTiter-Glo, 6 h; inhibition, % at 7.5 µM; actives 1.3% (n = 300,000); AID 1662;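 active = mean replicate score, as percent of positive control median, at least 50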;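 also: strain carries kanamycin resistance gene driven by streptokinase promoter and grows in 40 µg/ml kanamycin; loss of luminescence reflects streptokinase promoter inhibition or plain growth inhibition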
tim10-1 inh: growth inhibitors of tim10-1 mutant yeast. S. cerevisiae tim10-1 ts strain growth, BacTiter-Glo, 24 h. inhibition, % at 20 µM. actives 2.2% (n = 330,000);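 active = inhibition of at least 40%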;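 also: mutant grown at 25 °C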
tim23-1 inh: tim23-1 yeast growth inhibition; S. cerevisiae tim23-1 growth, BacTiter-Glo luminescence, 24 h; inhibition, % at 20 µM; actives 1.3% (n = 330,000); AID 463212;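 active = growth inhibition of the mutant yeast at or above 50%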;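 also: temperature-sensitive mutant grown at 25 °C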
tim10-1 conf: confirmation of tim10-1 mutant yeast growth inhibitors | shares compounds with tim10-1 inh | S. cerevisiae tim10-1 ts strain growth, BacTiter-Glo, 24 h | inhibition, % at 20 µM | actives 56% (n = 7,400);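 active = inhibition of yeast growth at or above a set limit in either of two repeat tests at 20 µM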;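 also: tim10-1 mutant grown at permissive 25 °C to find synthetic lethal compounds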
TIM10 conf: TIM10 yeast growth inhibition, confirmed; shares compounds with TIM10 inh; S. cerevisiae tim10 strain growth, BacTiter-Glo luminescence, 24 h; inhibition, % at 10 µM; actives 63% (n = 4,600); AID 463215;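 active = inhibition of yeast growth at or above a set limit in either of two replicates at 10 µM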; also: this counterscreen used the strain with wild-type TIM10
Hits are given with their value; - = inactive; ? = inconclusive; . = no result shown. Sampled rows, rich in hits. Any-hit rate of the full collection: about 4.7%.

SMILES | ATG4B inh | TIM10 inh | PfHsp90 yeast 2 | SKKanGAS inh | tim10-1 inh | tim23-1 inh | tim10-1 conf | TIM10 conf
CCOC(=O)N1CCC(NC(=O)c2ccccc2C(=O)O)CC1 | - | - | - | - | - | - | . | .
Cc1ccc(S(=O)(=O)N(CC(=O)Nc2ccc(Cl)c([N+](=O)[O-])c2)C2CCCCC2)cc1 | - | - | - | - | - | - | . | .
O=C(/C=C/Nc1ccc(F)cc1F)c1cccs1 | - | - | - | - | - | - | . | .
Cn1c(SCCOc2ccccc2Cl)nnc1-c1cccs1 | - | 51.2 | - | - | 50.8 | - | 39.9 | 51.4
Cc1cc(C)c(C#N)c(Cl)n1 | - | - | - | - | - | - | . | .
CC1C/C(=N\NC(=S)NCc2ccccc2)CC(C)(C)C1 (stereo not given) | - | 54 | - | ? | 58 | - | 48 | 45
FC(F)(F)c1cccc(NC(=S)Nc2ccc(Cl)cc2Cl)c1 | - | 62.3 | - | ? | 69.6 | - | 46.7 | 50.6
O=S(=O)(c1ccc2[nH]c3c(c2c1)CCCC3)N1CCCCC1 | - | 41 | - | - | 40 | - | - | 34
CC(C)(CN1CCc2ccccc2C1)NS(=O)(=O)c1ccc(Cl)cc1 | - | - | - | - | - | - | . | .
CCOC(=O)C1=C(c2ccccc2)O/C(=C(\C(=O)OC)C(F)(F)F)S1 | - | - | - | - | - | - | . | .
CCCCCC(=O)NC(=S)Nc1ccccc1C(=O)OC | - | 43 | - | - | 40 | - | - | 34
Cc1ccccc1N1C(=O)CC(Sc2nnc(-c3ccccc3)o2)C1=O (stereo not given) | - | 44 | - | - | - | - | . | 44
C=CCNc1nc(-c2ccccn2)nnc1-c1ccccc1 | - | 46 | - | - | 49 | - | 41 | -
COc1ccc(Nc2nc(N)nc(CSC(=S)N3CCCCC3)n2)cc1 | - | - | - | - | - | - | . | .
Cc1cccc(-n2cc(CN(C)Cc3nccn3C)c(-c3cccc(F)c3)n2)c1 | - | 45 | - | - | 43 | - | - | 44
Cc1cccc(C(=O)NC(=S)Nc2ccc(Cc3ccncc3)cc2)c1 | - | 46 | - | - | 48 | - | 31 | 34
CC(=O)Nc1ccc2c(c1)CCc1ccccc1-2 | - | - | - | - | - | - | . | .
CN(C)c1ccc(C2Nc3cccc4cccc(c34)N2)cc1 | - | 66 | - | - | 57 | - | 58 | 67
COC(=O)[C@H](Cc1ccccc1)NC(=O)N(C)Cc1ccccc1 | - | - | - | - | - | - | . | .
Cc1ccccc1NC(=O)CCC(=O)N/N=C/c1cc([N+](=O)[O-])ccc1O | - | - | - | - | - | - | . | .
O=C(Nc1cnn(Cc2ccc(Cl)c(Cl)c2)c1)C12CC3CC(CC(C3)C1)C2 | - | 55.7 | - | ? | - | - | . | 42.9
CC1CCCC(NC(=O)Nc2cccs2)C1C (stereo not given) | - | 56.3 | - | - | 55.5 | - | 65.2 | 52.5
O=C1C(Cl)=C(Nc2ccc(O)cc2)C(=O)c2ccccc21 | - | 44.9 | - | - | 48.9 | - | 44.6 | 51.5
O=C(C1CC1)N1CCc2cc(S(=O)(=O)NCCC3=CCCCC3)ccc21 | - | 41.1 | - | - | 50.5 | - | 33.7 | -
COc1ccc2oc(=O)c(-c3nnc(N)s3)cc2c1 | - | 62 | - | - | - | - | . | 60
SMILES | ATG4B inh | TIM10 inh | PfHsp90 yeast 2 | SKKanGAS inh | tim10-1 inh | tim23-1 inh | tim10-1 conf | TIM10 conf
CN(C1CC(C)(C)N(O)C(C)(C)C1)S(=O)(=O)CC12CCC(CC1=O)C2(C)C (stereo not given) | - | - | - | . | - | - | . | .
CCCc1cc(NCc2ccccn2)n2nc(C)c(-c3ccccc3)c2n1 | - | 47 | 107 | 94 | 43 | - | 58 | 76
COc1ccc(N2CCN(C(=O)CSc3nnc4nc(C)cc(C)n34)CC2)cc1 | - | - | - | - | - | - | . | .
O=C(C1CCC1)N1CCc2cc(S(=O)(=O)N3CCN(c4ccccn4)CC3)ccc21 | - | 55.5 | - | - | 69.4 | - | 69.3 | -
CC(=O)N1N=C(c2ccccc2)OC1c1ccc([N+](=O)[O-])s1 (stereo not given) | - | 51 | 127 | - | 47 | - | 69 | 32
CCCc1[nH]nc2c1C(c1ccsc1)C(C#N)=C(N)O2 (stereo not given) | - | 46.0 | - | - | 46.9 | - | - | -
CN(CC(=O)Nc1ccccc1Cl)C(=O)Cn1nnc(-c2ccc(F)cc2)n1 | - | - | - | - | - | - | . | .
Clc1ccc2c(N/N=C/c3cccnc3)ccnc2c1 | - | 71 | - | - | 51 | - | 57 | 79
COc1ccc(NC(=O)COC(=O)c2ccc(O)cc2)c([N+](=O)[O-])c1 | - | - | - | - | - | - | . | .
CCN(CC)S(=O)(=O)c1cccc(-c2csc(C)n2)c1 | - | - | - | - | - | - | . | .
Cc1ccc2occ(/C=N/NC(=O)c3ccc(O)cc3)c(=O)c2c1 | - | - | . | - | - | - | . | .
COc1ccc2[nH]cc(/C=C/C(=O)c3ccccc3)c2c1 | - | 71.0 | - | - | 60.6 | - | 52.3 | 73.8
CCCN(CCC)CCCNC(=O)c1cc2cc3ccc(Cl)cc3nc2o1 | - | 60 | - | - | 58 | - | 39 | 41
CCOC(=O)n1c(=O)oc2cc(S(=O)(=O)N3CCOCC3)ccc21 | - | - | . | - | - | - | . | .
O=C(Cc1ccc([N+](=O)[O-])cc1)N1N=C(C2CC2)CC1(O)C(F)(F)F (stereo not given) | - | - | - | - | - | - | . | .
CCC(C)c1ccc(S(=O)(=O)N2CCN(CC(O)CN3CCOCC3)CC2)cc1 (stereo not given) | - | - | - | . | - | - | . | .
CC[n+]1c(/C=C/c2c[nH]c3ccccc23)ccc2cc(C)ccc21 | - | 59 | - | . | 67 | - | 70 | 38
CCn1c(C)c(/C=N/Nc2nc3ccccc3s2)c2ccccc21 | - | 43 | . | - | 48 | - | - | -
O=C(NNC1=C(C(=O)C(F)(F)F)CCC1)c1ccc(Cl)cc1 | - | 41 | 122 | 101 | 53 | - | - | 40
CC(C)(C)c1ccc(C(=O)NNC(=O)c2ccc(Cl)cc2)cc1 | - | - | - | - | - | - | . | .
COc1nc(-c2ccccc2)cc(C(F)(F)F)n1 | - | - | - | - | - | - | . | .
O=C(c1cc2ccccc2c(=O)o1)N1CCc2ccccc2C1 | - | - | - | - | - | - | . | .
O=C1OCC(CO)(CO)N=C1NNc1ccc(Cl)c(Cl)c1 | - | 42 | 101 | - | 49 | - | - | 41

Screens from PubChem.
